The text below walks through data of PubChem BioAssay.

Assay [1] can be described thus: compound effects on lung adenocarcinoma cell viability – A549, calcein-AM fluorescence, 48 h, basal, profiling panel (AID 1162). Note: test concentration not given here. Particulars: higher = more signal.
The nature of assay [2]: compound effects on differentiated 3T3-L1 adipocyte viability – cell-based, 3T3-L1 adipocytes, calcein-AM fluorescence, 48 h, basal, profiling panel (AID 1163). Note: test concentration not given here. To be noted: 3T3-L1 adipocytes viability, higher = more signal.
Assay [3] is described as follows: compound effects on hepatocellular carcinoma cell viability – HepG2, calcein-AM fluorescence, 48 h, basal, profiling panel (AID 1164). Note: test concentration not given here. Particulars: higher = more signal.
The nature of assay [4]: compound effects on multiple myeloma cell viability – MM1S, calcein-AM fluorescence, 48 h, basal, profiling panel (AID 1165).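 Note: viability of MM1S multiple myeloma cells under basal unstimulated conditions; test concentration not given here.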 Particulars: higher = more signal.
Assay [5] is described as follows: calcein-AM signal in unstimulated myeloma cells – cell-based, calcein-AM fluorescence, 48 h, PK04 Diversity Set, profiling panel (AID 1166).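 Note: cells grown under basal conditions without added stimulus; test concentration not given here.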 Particulars: RPMI8226 myeloma viability, higher = more signal.
The nature of assay [6]: JC-1 mitochondrial signal, unstimulated HepG2 cells – cell-based, JC-1 fluorescence, 24 h, 100 nL compound, profiling panel (AID 1167). Note: test concentration not given here. Particulars: HepG2 mitochondrial potential, higher = more signal.
The nature of assay [7]: JC-1 mitochondrial signal, unstimulated adipocytes – cell-based, JC-1 fluorescence, 3T3-L1 adipocytes, 24 h, 100 nL compound, profiling panel (AID 1168). Note: test concentration not given here. Particulars: JC-1 mitochondrial fluorescence, higher = more signal, called active from +8 up or from −8 down.
The nature of assay [8]: JC-1 mitochondrial signal, unstimulated myeloma cells – cell-based, JC-1 fluorescence, RPMI8226, 24 h, 100 nL compound, profiling panel (AID 1169). Note: test concentration not given here. To be noted: JC-1 mitochondrial potential fluorescence, higher = more signal.
Assay [9] is described as follows: JC-1 mitochondrial signal, unstimulated MM1S myeloma – cell-based, JC-1 fluorescence, 24 h, 100 nL compound, profiling panel (AID 1170). Note: test concentration not given here. Particulars: MM1S mitochondrial potential, higher = more signal.
The nature of assay [10]: resazurin metabolic signal in A549 cells – cell-based, resazurin fluorescence, 24 h, PK04 Diversity Set, profiling panel (AID 1171). Note: test concentration not given here. To be noted: A549 viability, higher = more signal, called active from +8 up or from −8 down.
Assay [11] in a line: resazurin metabolic signal in HepG2 cells – cell-based, resazurin fluorescence, 24 h, PK04 Diversity Set, profiling panel (AID 1172). Note: test concentration not given here. To be noted: HepG2 viability, higher = more signal.
Assay [12] is described as follows: budding yeast growth changes without added modifier – OD600, strain BY4716, 24 h, basal condition, primary screen (AID 1173). Particulars: S. cerevisiae BY4716 growth, OD600, 24 h; higher = more signal, called active from +8 up or from −8 down.
Assay [13] in a line: viability profiling in MM1S myeloma cells – cell-based, resazurin fluorescence, basal, 24 h, PK04 Diversity Set, profiling panel (AID 1174). Note: test concentration not given here. Particulars: higher = more signal, called active from +8 up or from −8 down.
Assay [14] addresses Dihydroorotate dehydrogenase (quinone), mitochondrial (Plasmodium falciparum (isolate 3D7)) (UniProt Q08210). The experiment in a line: inhibition of P. falciparum DHODH – biochemical, C-terminal His tag, absorbance 600 nm, primary screen (AID 1175).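 Note: recombinant parasite enzyme with a five histidine tag at its C terminus; test concentration not given here.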 Particulars: PfDHODH enzyme, DCIP absorbance 600 nm; higher = more signal, called active from +8 up or from −8 down.
The nature of assay [15]: inhibition of PAO1 biofilm formation – strain PAO1, LB-PBS medium, absorbance 600 nm, primary screen (AID 1176). Note: test concentration not given here. To be noted: P. aeruginosa PAO1 growth/biofilm, A600, 12 h; higher = more signal.
The nature of assay [16]: growth modulation of vineyard yeast isolate – strain RM11-1a, OD600, basal, 24 h, primary screen (AID 1177).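 Note: cultures grown under basal conditions with no added stressor; test concentration not given here.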 To be noted: S. cerevisiae RM11-1a growth, OD600, 24 h; higher = more signal, called active from +8 up or from −8 down.
The nature of assay [17]: growth of efflux-deficient E. coli DRC39 – strain DRC39, OD650, 24 h, E. coli filamentation inducers, primary screen (AID 1178).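 Note: growth measured as culture turbidity by optical density at 650 nm; test concentration not given here.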 To be noted: E. coli DRC39 acrAB, higher = more signal, called active from +8 up or from −8 down.
Assay [18] in a line: growth of efflux-deficient E. coli DRC39 – strain DRC39, OD650, 48 h, E. coli filamentation inducers, primary screen (AID 1179).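 Note: screen aims at cell division blockers that make cells filament.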 Particulars: E. coli DRC39 delta-acrAB growth, higher = more signal, called active from +8 up or from −8 down.
Assay [19] is described as follows: viability profiling in RPMI8226 myeloma cells – cell-based, resazurin fluorescence, basal, 24 h, PK04 Diversity Set, profiling panel (AID 1180).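 Note: RPMI8826 multiple myeloma cell line at 5000 cells per well; test concentration not given here.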 To be noted: higher = more signal.
Assay [20] addresses E3 ubiquitin-protein ligase XIAP (Homo sapiens) (UniProt P98170). In words: small molecules binding XIAP protein – biophysical, small-molecule microarray, fluorescence 635 nm, primary screen (AID 1181).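 Note: score merges 667 nm emission and signal to noise over triplicate slides.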 To be noted: higher = more signal.

Activity calls are given as the source filed them. Unless noted, the rule behind the calls is not given here.

E3 ubiquitin-protein ligase XIAP (Homo sapiens), sequence (P98170 whole entry, looked up): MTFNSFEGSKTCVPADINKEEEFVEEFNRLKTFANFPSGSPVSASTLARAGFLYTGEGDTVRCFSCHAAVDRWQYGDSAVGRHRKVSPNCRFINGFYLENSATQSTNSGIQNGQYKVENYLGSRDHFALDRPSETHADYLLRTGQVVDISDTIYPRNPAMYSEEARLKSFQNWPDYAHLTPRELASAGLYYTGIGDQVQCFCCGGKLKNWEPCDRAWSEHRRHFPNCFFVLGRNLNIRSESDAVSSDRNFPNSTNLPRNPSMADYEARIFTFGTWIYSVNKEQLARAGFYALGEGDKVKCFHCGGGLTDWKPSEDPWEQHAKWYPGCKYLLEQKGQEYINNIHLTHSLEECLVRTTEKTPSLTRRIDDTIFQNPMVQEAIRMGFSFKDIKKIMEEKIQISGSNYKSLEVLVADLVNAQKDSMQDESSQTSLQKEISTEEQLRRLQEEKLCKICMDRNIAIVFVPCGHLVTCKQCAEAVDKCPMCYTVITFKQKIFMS
Dihydroorotate dehydrogenase (quinone), mitochondrial (Plasmodium falciparum (isolate 3D7)), sequence (Q08210 whole entry, looked up): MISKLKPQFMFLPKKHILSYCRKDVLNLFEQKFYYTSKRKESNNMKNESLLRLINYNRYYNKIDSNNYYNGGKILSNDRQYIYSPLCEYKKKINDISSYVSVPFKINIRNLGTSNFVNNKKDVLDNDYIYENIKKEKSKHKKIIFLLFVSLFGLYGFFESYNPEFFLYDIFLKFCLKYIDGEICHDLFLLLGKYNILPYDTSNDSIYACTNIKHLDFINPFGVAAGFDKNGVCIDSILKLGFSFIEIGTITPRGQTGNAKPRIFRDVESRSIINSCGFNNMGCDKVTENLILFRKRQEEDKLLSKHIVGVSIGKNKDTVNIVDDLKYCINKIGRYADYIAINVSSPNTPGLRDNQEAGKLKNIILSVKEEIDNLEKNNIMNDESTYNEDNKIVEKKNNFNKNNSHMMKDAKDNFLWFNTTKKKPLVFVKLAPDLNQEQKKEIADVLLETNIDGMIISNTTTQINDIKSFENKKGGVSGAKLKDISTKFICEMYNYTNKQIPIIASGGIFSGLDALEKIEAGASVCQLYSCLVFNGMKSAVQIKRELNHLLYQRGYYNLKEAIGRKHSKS

For the molecule `COC(=O)CC=C[C@@H](C)[C@@H](C=NOC[C@@H](C)[C@H](OCc1ccccc1)C(C)C)NS(=O)(=O)c1ccc(C)cc1`, the z-score is 0.0174 in assay [1]; 0.502 in [2]; -0.692 in [3]; -0.726 in [4]; -0.96 in assay [5]; -0.685 in assay [6]. Further, the z-score in [7] was -2.09 (inactive); in assay [8], -0.129; in assay [9], -0.00529; in [10], 0.0101 (inactive); in assay [11], -1; in assay [12] it was -0.0668 (inactive). The z-score was -0.562 (inactive) in assay [13]; -0.291 (inactive) in assay [15]; 0.391 (inactive) in [16]; -0.247 (inactive) in assay [17]; -1.18 (inactive) in assay [18]; 0.0833 in [19]. Moreover, the composite z-score in assay [14] was 1.07 (inactive); in [20], -0.0844.
Regarding `CCN1C(=O)[C@H]2[C@H]3[C@H](O)[C@H](O)CC(=NO[C@@H]4O[C@H](COC(C)=O)[C@@H](OC(C)=O)[C@H](OC(C)=O)[C@H]4OC(C)=O)[C@@H]3CC[C@H]2C1=O`, the z-score in assay [1] is 0.13; in assay [2], -0.81; in assay [3], -0.145; in assay [4] it was -1.29; in assay [5], -1.05; in assay [6], -0.611. The z-score was -1.51 (inactive) in [7]; 0.69 in assay [8]; -0.654 in assay [9]; -0.959 (inactive) in assay [10]; -1.15 in [11]; 0.902 (inactive) in assay [12]. The z-score is -0.974 (inactive) in assay [13]; -0.136 (inactive) in [15]; 0.164 (inactive) in assay [16]; 1.22 (inactive) in assay [17]; 1.44 (inactive) in assay [18]; -1.03 in assay [19]. Further, the values for the composite z-score in assay [14] and in assay [20] were -0.0673 (inactive) and 1.92, respectively.
`COc1ccc(OC[C@@H](CO)OC)cc1`: the z-score was 0.677 in [1]; 0.363 in assay [2]; 0.647 in assay [3]; 0.124 in [4]; -0.342 in [5]; -0.15 in assay [6]. Moreover, the z-score was -0.321 (inactive) in [7]; 0.104 in [8]; 0.674 in assay [9]; -0.551 (inactive) in [10]; -0.279 in assay [11]; 0.0175 (inactive) in assay [12]. Also, the z-score in assay [13] was -0.143 (inactive); in assay [15], -0.364 (inactive); in assay [16] it was -0.334 (inactive); in assay [17], 0.293 (inactive); in assay [18], 0.178 (inactive); in assay [19], 0.421. Besides, the composite z-score in assay [14] is -0.591 (inactive); in assay [20], -0.0344.
For `CCOC(=O)CCN1C(=O)[C@H]2[C@H]3[C@H](O)[C@H](O)CC(=NO[C@@H]4O[C@H](CO)[C@@H](O)[C@H](O)[C@H]4O)[C@H]3CC[C@H]2C1=O`, the z-score in [1] was 0.484; in [2], -0.961; in assay [3], -0.898; in [4], -0.359; in [5], -0.0451; in assay [6] it was -1.13. Besides, the z-score in [7] is -0.647 (inactive); in assay [8], -0.225; in assay [9], -0.171; in [10] it was -0.292 (inactive); in assay [11] it was -0.228; in [12], 0.87 (inactive). Further, the z-score in assay [13] is -0.433 (inactive); in assay [15], -0.483 (inactive); in assay [16], -0.402 (inactive); in [17] it was -0.739 (inactive); in [18] it was -0.0907 (inactive); in assay [19], -0.162. The composite z-score is 0.29 (inactive) in [14] and 0.106 in [20].
